# Results reported in article PMC12864922, “TDP-43 directly inhibits mRNA accumulation in neurites through modulation of mRNA stability”.
# The full ranking holds about 9,900 sequences; the median of “r (bound/input frequency ratio)” is about 0.7, and the highest 2% start at about 6.5. This excerpt belongs to a sample that is enriched for the highest values.
# B1: ENSMUSG00000058297.104|Spock2 (ssRNA)
# RNA: GGGAGUUCUACAGUCCGACGAUCGCUUCGAUAUCCGCAUGCUAACCACGGUCUUGUGGUGAUGAGGCAGGACCUGUACACACAGCAAGGCUUACUAUCCGUCUCCUGACAUCCGAAGAGCUCGUCGCAGGUGUGUCUAAUGGCCCUUGGGCUGCACGUGGUUAAGCAUAGCUGUCUCUGUGGCCCAACACAAAGAGGUAAACUUACUUAAAACACAGGGGUUUUGUUGCUGUUUGUUUUUUGUUAGUUUGUUUGUUGAUAAUUGGAUUGAGGAGUUAAUCCUCUGUCACAAUGUCAAAAGCAUCUCUUGCGGUCGCACUAGUGUGGAAUUCUCGGGUGUCAAGG
# B2: ENSMUSG00000043670.53|Diras1|229:234 (ssRNA)
# RNA: GGGAGUUCUACAGUCCGACGAUCGCUUCGAUAUCCGCAUGCUACCUACAGUAAGGUUGGGCUCCAUCCCUGCCUCUUCACACCUCCAUAGCUUCAUCCUUUGCAGACCUCUCCCUCUAUAUCUCUUUGCUCCCCCACCCCCAUUCUAUCUGCACCCCACAACCACACACUGGAGGUUUGAUCCCUGUGGAUCUGAAAACAGGGACCUGGCUAAGGAACUGCUCAUCCCAGUCAGGCCCAGAGAGGUUACCUUGCCUCUCCAUCUCUGUCCCACACACCCCAGCCAUGCCCACUGUCCCUGUCCCUCUUGCGGUCGCACUAGUGUGGAAUUCUCGGGUGUCAAGG
# B3: ENSMUSG00000029636.33|Wasf3|33:37;79:83 (ssRNA)
# RNA: GGGAGUUCUACAGUCCGACGAUCGCUUCGAUAUCCGCAUGCUAUCCCUGUAGCUUUAGUCCCUUUUGUAUUAACACACACAUUUGCUUCUGCACAUCCUUCUGGAUUUGUUGAGUAUUUACACACAAAUACUUAAGUGCCACAGAACACAGCACACCGUGCUGCACACCAGGAAACUCGCAGUAUUAGUGCAUCACCCUGGAACAGCAUCUUGCUUCCCUCUCAGCCGUGAGAGUCCCCUCUCCUGUCCAUCCUGAUUUGGUGGGCUUGCCACGUAUCUGCGCAGCUGCCCCACGUCAGCUCUCUCUUGCGGUCGCACUAGUGUGGAAUUCUCGGGUGUCAAGG
# B4: ENSMUSG00000004113.19|Cacna1b|119:123 (ssRNA)
# RNA: GGGAGUUCUACAGUCCGACGAUCGCUUCGAUAUCCGCAUGCUAACCCUUACCUAGGGCAGCGUCUGGACAGUGAGGCCUCCGCCCACACCCUGCCUGAGGAUACACUCACCUUUGAAGAGGCAGUGGCCACCAACUCUGGCCGCUCCUCCAGGACUUCCUAACACACCUCCCUCACUUCCCAAUCCCACCCUCUCCGCCGUGUACCCAAUGGCUAUCACUGCACUUUGGGACUCAGCACUGGCGUCCGGGCGCGGCACAGCUACCACCACCCCGAUCAGGACCACUGGUGCUAGCUGCACCACCUCUUGCGGUCGCACUAGUGUGGAAUUCUCGGGUGUCAAGG
# B5: ENSMUSG00000028439.148|Fam219a (ssRNA)
# RNA: GGGAGUUCUACAGUCCGACGAUCGCUUCGAUAUCCGCAUGCUAAGGCUGGAAGCAAGAGAUAAGGCUGGCCUCCUGUGCCCCAUUGCCAUUUCACCCUAGCUCAAAGUCCAGGAGCCAGGCUUCCAGAAAGGCUCUUCAAGAGCAAGCUUAAGGAAAUACAGUGAGCCAAGUGGCUGUAUGAUAUGGUAUGGUAUGGUAUGGUAUGGUAUGGUAUGGUAUGCACAUGUGUGUGCAUGUGUGUGUGCCUGUGUGUGUGCGUGUGCGUGUGUGUAUGUGUGUGCGUGUGUGUGUGUGUGUGUUGUCUCUUGCGGUCGCACUAGUGUGGAAUUCUCGGGUGUCAAGG
# B6: ENSMUSG00000028439.137|Fam219a (ssRNA)
# RNA: GGGAGUUCUACAGUCCGACGAUCGCUUCGAUAUCCGCAUGCUAUGCAUCUGUCUCUCUGCCUCAUCCCCACACCGCCCUGCCACCCCCAGUCUUCUGUCUAUUGGUUCCAGGCUGGAAGCAAGAGAUAAGGCUGGCCUCCUGUGCCCCAUUGCCAUUUCACCCUAGCUCAAAGUCCAGGAGCCAGGCUUCCAGAAAGGCUCUUCAAGAGCAAGCUUAAGGAAAUACAGUGAGCCAAGUGGCUGUAUGAUAUGGUAUGGUAUGGUAUGGUAUGGUAUGGUAUGGUAUGCACAUGUGUGUGCAUGCUCUUGCGGUCGCACUAGUGUGGAAUUCUCGGGUGUCAAGG
# B7: ENSMUSG00000028439.147|Fam219a (ssRNA)
# RNA: GGGAGUUCUACAGUCCGACGAUCGCUUCGAUAUCCGCAUGCUAGGUUCCAGGCUGGAAGCAAGAGAUAAGGCUGGCCUCCUGUGCCCCAUUGCCAUUUCACCCUAGCUCAAAGUCCAGGAGCCAGGCUUCCAGAAAGGCUCUUCAAGAGCAAGCUUAAGGAAAUACAGUGAGCCAAGUGGCUGUAUGAUAUGGUAUGGUAUGGUAUGGUAUGGUAUGGUAUGGUAUGCACAUGUGUGUGCAUGUGUGUGUGCCUGUGUGUGUGCGUGUGCGUGUGUGUAUGUGUGUGCGUGUGUGUGUGUGUGCUCUUGCGGUCGCACUAGUGUGGAAUUCUCGGGUGUCAAGG
# B8: ENSMUSG00000028439.138|Fam219a (ssRNA)
# RNA: GGGAGUUCUACAGUCCGACGAUCGCUUCGAUAUCCGCAUGCUAUGUCUCUCUGCCUCAUCCCCACACCGCCCUGCCACCCCCAGUCUUCUGUCUAUUGGUUCCAGGCUGGAAGCAAGAGAUAAGGCUGGCCUCCUGUGCCCCAUUGCCAUUUCACCCUAGCUCAAAGUCCAGGAGCCAGGCUUCCAGAAAGGCUCUUCAAGAGCAAGCUUAAGGAAAUACAGUGAGCCAAGUGGCUGUAUGAUAUGGUAUGGUAUGGUAUGGUAUGGUAUGGUAUGGUAUGCACAUGUGUGUGCAUGUGUGUGCUCUUGCGGUCGCACUAGUGUGGAAUUCUCGGGUGUCAAGG
# B9: ENSMUSG00000028439.140|Fam219a (ssRNA)
# RNA: GGGAGUUCUACAGUCCGACGAUCGCUUCGAUAUCCGCAUGCUAUCAUCCCCACACCGCCCUGCCACCCCCAGUCUUCUGUCUAUUGGUUCCAGGCUGGAAGCAAGAGAUAAGGCUGGCCUCCUGUGCCCCAUUGCCAUUUCACCCUAGCUCAAAGUCCAGGAGCCAGGCUUCCAGAAAGGCUCUUCAAGAGCAAGCUUAAGGAAAUACAGUGAGCCAAGUGGCUGUAUGAUAUGGUAUGGUAUGGUAUGGUAUGGUAUGGUAUGGUAUGCACAUGUGUGUGCAUGUGUGUGUGCCUGUGUGUGCUCUUGCGGUCGCACUAGUGUGGAAUUCUCGGGUGUCAAGG
# B10: ENSMUSG00000028439.141|Fam219a (ssRNA)
# RNA: GGGAGUUCUACAGUCCGACGAUCGCUUCGAUAUCCGCAUGCUACCACACCGCCCUGCCACCCCCAGUCUUCUGUCUAUUGGUUCCAGGCUGGAAGCAAGAGAUAAGGCUGGCCUCCUGUGCCCCAUUGCCAUUUCACCCUAGCUCAAAGUCCAGGAGCCAGGCUUCCAGAAAGGCUCUUCAAGAGCAAGCUUAAGGAAAUACAGUGAGCCAAGUGGCUGUAUGAUAUGGUAUGGUAUGGUAUGGUAUGGUAUGGUAUGGUAUGCACAUGUGUGUGCAUGUGUGUGUGCCUGUGUGUGUGCGUGCUCUUGCGGUCGCACUAGUGUGGAAUUCUCGGGUGUCAAGG
# B11: ENSMUSG00000004113.485|Cacna1b (ssRNA)
# RNA: GGGAGUUCUACAGUCCGACGAUCGCUUCGAUAUCCGCAUGCUACCUUUGACUAGUUUGCUGCCUGAAUAAUAUUUACAAACUAAACUUUGGAUUCUGCUCUUGUUUCUACAAUGAUUUUUUGUAUAAAGCAAAGUCCUUGGAUUAAAUAAAAACAACCCAAAAAAAAAAUCAAAAUCAAAACCCAGGAUGCAACUGGGUGAUACCUGAGGACAGUGUGUCUCAGUGCGUCGGUGGAGAGGGUAUACUGCCAGGAGAGCUCAAGAAAAAUUGAGAACUUCAGCAAAGUGCCUGUGAGCACUUGGCUCUUGCGGUCGCACUAGUGUGGAAUUCUCGGGUGUCAAGG
# B12: ENSMUSG00000035202.103|Lars2|4:8 (ssRNA)
# RNA: GGGAGUUCUACAGUCCGACGAUCGCUUCGAUAUCCGCAUGCUAGCUACACACUCCAGUGUCUUUUACCAUCACAGGCCCUGGCUCUGUGCUACCUCCCUAGAAUACCUGUGGUUCAUCACCUUCAGCUCACACUCCAUUCAGACAAUGCUCACUUAGGCCUACAAGCAAGGGAGAGGCUUAAGCACAAGGUCUUUAAGCUUGAUACUGUGCCUGGUCUCAAUGCCUAGAAAUUCCAACUUAACUGUCGCUAUCAUAAAGGAUUUUAAAUUUUUUUACAAGUGAGAACCUAGCAUGUCAAGGUCCUCUUGCGGUCGCACUAGUGUGGAAUUCUCGGGUGUCAAGG
# B13: ENSMUSG00000022095.200|Fam160b2 (ssRNA)
# RNA: GGGAGUUCUACAGUCCGACGAUCGCUUCGAUAUCCGCAUGCUACCACCUCUCGAAGCCGGGCACAGGUUGCCAGGAGGUGACAUGAAAGAGGAGGAAACUCCAUGACCUCUACAUCCCCCGCAGUCCUCCCAGCGGGGGAGGACUUCUCUGCUGCUCCGAAGAACAUCAUGCACUCCUGUGUGUGUGUGUGAGUGUGUGUGUGUGUGUGUGUGUGUGUGUGUGUGUAUGUGUGUGUAUAUGUGUGUGUGUGUGUGUAUGUGUGUGUGUGUGUGUGAGUGAGUGUGUGUGUGUGUGUGUGUGUGCUCUUGCGGUCGCACUAGUGUGGAAUUCUCGGGUGUCAAGG
# B14: ENSMUSG00000022095.199|Fam160b2 (ssRNA)
# RNA: GGGAGUUCUACAGUCCGACGAUCGCUUCGAUAUCCGCAUGCUACCCAUGCCACCUCUCGAAGCCGGGCACAGGUUGCCAGGAGGUGACAUGAAAGAGGAGGAAACUCCAUGACCUCUACAUCCCCCGCAGUCCUCCCAGCGGGGGAGGACUUCUCUGCUGCUCCGAAGAACAUCAUGCACUCCUGUGUGUGUGUGUGAGUGUGUGUGUGUGUGUGUGUGUGUGUGUGUGUGUAUGUGUGUGUAUAUGUGUGUGUGUGUGUGUAUGUGUGUGUGUGUGUGUGAGUGAGUGUGUGUGUGUGUGUGCUCUUGCGGUCGCACUAGUGUGGAAUUCUCGGGUGUCAAGG
# B15: ENSMUSG00000022095.202|Fam160b2 (ssRNA)
# RNA: GGGAGUUCUACAGUCCGACGAUCGCUUCGAUAUCCGCAUGCUAGCCGGGCACAGGUUGCCAGGAGGUGACAUGAAAGAGGAGGAAACUCCAUGACCUCUACAUCCCCCGCAGUCCUCCCAGCGGGGGAGGACUUCUCUGCUGCUCCGAAGAACAUCAUGCACUCCUGUGUGUGUGUGUGAGUGUGUGUGUGUGUGUGUGUGUGUGUGUGUGUGUAUGUGUGUGUAUAUGUGUGUGUGUGUGUGUAUGUGUGUGUGUGUGUGUGAGUGAGUGUGUGUGUGUGUGUGUGUGUGUGAGUGUGUGUGCUCUUGCGGUCGCACUAGUGUGGAAUUCUCGGGUGUCAAGG
# Target: TDP-43 (Homo sapiens, UniProt Q13148 1-414)
# Sequence (Q13148 whole entry): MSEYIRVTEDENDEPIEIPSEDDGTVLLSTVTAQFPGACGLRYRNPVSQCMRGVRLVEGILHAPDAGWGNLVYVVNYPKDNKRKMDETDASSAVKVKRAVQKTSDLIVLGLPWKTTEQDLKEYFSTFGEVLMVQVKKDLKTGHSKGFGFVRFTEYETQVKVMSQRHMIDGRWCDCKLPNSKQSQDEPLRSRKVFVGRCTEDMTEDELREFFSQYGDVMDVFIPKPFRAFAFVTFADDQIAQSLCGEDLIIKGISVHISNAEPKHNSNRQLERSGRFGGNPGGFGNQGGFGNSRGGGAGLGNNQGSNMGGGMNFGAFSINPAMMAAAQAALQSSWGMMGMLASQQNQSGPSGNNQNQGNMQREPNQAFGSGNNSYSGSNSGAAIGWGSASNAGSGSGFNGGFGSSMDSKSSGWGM
# Experiment: RNA Bind-n-Seq with designed 260-mer pool; 25 mM Tris-HCl, 150 mM KCl, 3 mM MgCl2, BSA (printed 500 mg/mL), 20 units/mL SUPERase IN; pH not stated; 500 nM RNA pool, 1 h, 4 C; TDP-43 5, 50, 500 nM; high values mean tight binding
# Details: protein: recombinant; tags: SBP (GST cleaved off with PreScission; pGEX-GST-SBP)
# Method in brief: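 For each oligo, R gives binding as its mapped-read-normalized abundance after pulldown divided by its abundance in input. Bead-captured SBP-tagged TDP-43 (5, 50 or 500 nM) was incubated with 500 nM of an in vitro-transcribed 260-nt 3′ UTR oligo pool for 1 h at 4 °C in 25 mM Tris-HCl, 150 mM KCl, 3 mM MgCl2, BSA and SUPERase IN on streptavidin beads. Washed, biotin-eluted RNA was reverse transcribed, PCR-amplified and sequenced.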
row,Binder,binding signal
1,B1,0.391 R (bound/input frequency ratio)
2,B2,2.98 R (bound/input frequency ratio)
3,B3,0.758 R (bound/input frequency ratio)
4,B4,1.6 R (bound/input frequency ratio)
5,B5,7.16 R (bound/input frequency ratio)
6,B6,1.7 R (bound/input frequency ratio)
7,B7,7.43 R (bound/input frequency ratio)
8,B8,1.6 R (bound/input frequency ratio)
9,B9,2.02 R (bound/input frequency ratio)
10,B10,3.58 R (bound/input frequency ratio)
11,B11,0.542 R (bound/input frequency ratio)
12,B12,0.427 R (bound/input frequency ratio)
13,B13,7.08 R (bound/input frequency ratio)
14,B14,8.67 R (bound/input frequency ratio)
15,B15,7.21 R (bound/input frequency ratio)
